The supplement of paper PMC12669032

system: Coprococcus comes; experiment: growth AUC relative to DMSO control (median of replicates) (fraction); higher = more growth (less inhibition), active = hit call of the paper; details: 20 µM; 24 h
Summary of the method: (§1)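 Starting at OD600 0.05, gut bacterial monocultures in mGAM were grown anaerobically at 37 °C with 20 µM compound (1% DMSO) under pierced gas-permeable seals. OD600 was read every hour for 24 h, and the lowest OD of each curve was set to 0. Area under the growth curve was normalised to the plate median of solvent-only wells, or to row and column medians on the industrial chemical plate, and the median of three biological replicates grown on separate days is given.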

SMILES | growth AUC
CN(C)C(=O)Nc1ccc(Cl)c(Cl)c1 | 1.02 (inactive)
CCOC(=O)C1CC(=O)C(=C(O)C2CC2)C(=O)C1 (stereo not drawn) | 1.02 (inactive)
COC(=O)C(C)Oc1ccc(Cl)cc1C (stereo not drawn) | 1.04 (inactive)
FC(F)(F)C(=NOCC1OCCO1)c1ccc(Cl)cc1 | 1.02 (inactive)
NC(=S)Nc1cccc2ccccc12 | 0.974 (inactive)
CC(C)c1cc(Oc2ccccc2)cc(C(C)C)c1NC(=S)NC(C)(C)C | 0.896 (inactive)
O=[N+](Nc1ccccc1)c1ccccc1 | 0.959 (inactive)
Cc1[nH]n(C)c(=O)c1C(=O)c1ccc(C(F)(F)F)cc1S(C)(=O)=O | 0.991 (inactive)
O=C=NC1CCC(CC2CCC(N=C=O)CC2)CC1 (stereo not drawn) | 1.08 (inactive)
CCc1cccc(C)c1N(COC(C)C)C(=O)CCl | 1.03 (inactive)
O=C(Nc1ccc(Cl)cc1C(O)c1ccccc1)c1ccncc1 (stereo not drawn) | 1.04 (inactive)
CNC(=O)Nc1nc2ccccc2s1 | 1.01 (inactive)
CC(C)CNC(=O)N1CCNC1=O | 1.01 (inactive)
C/C=C/C(=O)Oc1c(C(C)CCCCCC)cc([N+](=O)[O-])cc1[N+](=O)[O-] (mixture of isomers) | 0.509 (inactive)
CCOC(=O)NCCOc1ccc(Oc2ccccc2)cc1 | 0.954 (inactive)
NC(=O)Cc1cccc2ccccc12 | 1.04 (inactive)
NS(=O)(=O)[O-].[NH4+] | 1.06 (inactive)
COC(=O)c1ccc(C(=O)OC)cc1 | 0.981 (inactive)
Nc1cc(Cl)nc(C(=O)O)c1Cl | 1.03 (inactive)
CCc1cccc(C)c1N(C(=O)C(=O)O)[C@@H](C)C(=O)O | 1.02 (inactive)

SMILES | growth AUC
O=S(=O)(Oc1ccc(Cl)cc1)c1ccccc1 | 0.997 (inactive)
Oc1ccc2nc(-c3cscn3)[nH]c2c1 | 0.994 (inactive)
COC(=O)c1csc(C)c1S(=O)(=O)NC(=O)n1nc(OC)n(C)c1=O | 1.01 (inactive)
CCCCOCN(C(=O)CS(=O)(=O)[O-])c1c(CC)cccc1CC.[Na+] | 0.957 (inactive)
O.O.O=[N+]([O-])c1ccc([O-])cc1.[Na+] | 1.09 (inactive)
COCC(=O)N(c1c(C)cccc1C(=O)O)C(C)C(=O)O (stereo not drawn) | 1.01 (inactive)
O=C(O)COc1ccc(Cl)cc1CO | 0.999 (inactive)
CCOc1ccc2c(c1)C(C)=CC(C)(C)N2 | 1.03 (inactive)
CC(C)CCCCCOC(=O)C(C)Oc1ccc(Cl)cc1Cl (stereo not drawn) | 1.01 (inactive)
[S] | 0.956 (inactive)
CCCC(C)(C)C(=O)Nc1ccc(Cl)cc1 | 0.978 (inactive)
CSc1nnc(C(C)(C)C)c(=O)n1/N=C/C(C)C | 1.02 (inactive)
O=C(O)CCCc1c[nH]c2ccccc12 | 1.01 (inactive)
C=C1C[C@]23C[C@@]1(O)CC[C@H]2[C@@]12C=C[C@H](O)[C@@](C)(C(=O)O1)[C@H]2[C@@H]3C(=O)O | 0.975 (inactive)
Nc1ccc(S(=O)(=O)Nc2nccs2)cc1 | 1.02 (inactive)
CCCCCCCCCC[N+](C)(C)Cc1ccccc1.[Cl-] | 0.9 (inactive)
CN1CCC[C@H]1c1cccnc1 | 0.984 (inactive)
O=C1NCCN1 | 1.04 (inactive)
O=C(O)COc1cccc(Cl)c1Cl | 1.01 (inactive)

system: Escherichia coli ED1a; experiment: as above; details: 20 µM; 24 h
Summary of the method: as §1

SMILES | growth AUC
CN(C)C(=O)Nc1ccc(Cl)c(Cl)c1 | 0.985 (inactive)
CCOC(=O)C1CC(=O)C(=C(O)C2CC2)C(=O)C1 (stereo not drawn) | 0.972 (inactive)
COC(=O)C(C)Oc1ccc(Cl)cc1C (stereo not drawn) | 0.991 (inactive)
FC(F)(F)C(=NOCC1OCCO1)c1ccc(Cl)cc1 | 1.01 (inactive)
NC(=S)Nc1cccc2ccccc12 | 0.96 (inactive)
CC(C)c1cc(Oc2ccccc2)cc(C(C)C)c1NC(=S)NC(C)(C)C | 1.01 (inactive)
O=[N+](Nc1ccccc1)c1ccccc1 | 0.993 (inactive)
Cc1[nH]n(C)c(=O)c1C(=O)c1ccc(C(F)(F)F)cc1S(C)(=O)=O | 1.01 (inactive)
O=C=NC1CCC(CC2CCC(N=C=O)CC2)CC1 (stereo not drawn) | 1.02 (inactive)
CCc1cccc(C)c1N(COC(C)C)C(=O)CCl | 1.05 (inactive)
O=C(Nc1ccc(Cl)cc1C(O)c1ccccc1)c1ccncc1 (stereo not drawn) | 0.997 (inactive)
CNC(=O)Nc1nc2ccccc2s1 | 0.999 (inactive)
CC(C)CNC(=O)N1CCNC1=O | 1.02 (inactive)
C/C=C/C(=O)Oc1c(C(C)CCCCCC)cc([N+](=O)[O-])cc1[N+](=O)[O-] (mixture of isomers) | 0.976 (inactive)
CCOC(=O)NCCOc1ccc(Oc2ccccc2)cc1 | 1 (inactive)
NC(=O)Cc1cccc2ccccc12 | 0.99 (inactive)
NS(=O)(=O)[O-].[NH4+] | 1.03 (inactive)
COC(=O)c1ccc(C(=O)OC)cc1 | 1 (inactive)
Nc1cc(Cl)nc(C(=O)O)c1Cl | 1.04 (inactive)
CCc1cccc(C)c1N(C(=O)C(=O)O)[C@@H](C)C(=O)O | 1.01 (inactive)

SMILES | growth AUC
O=S(=O)(Oc1ccc(Cl)cc1)c1ccccc1 | 0.981 (inactive)
Oc1ccc2nc(-c3cscn3)[nH]c2c1 | 0.988 (inactive)
COC(=O)c1csc(C)c1S(=O)(=O)NC(=O)n1nc(OC)n(C)c1=O | 1 (inactive)
CCCCOCN(C(=O)CS(=O)(=O)[O-])c1c(CC)cccc1CC.[Na+] | 0.973 (inactive)
O.O.O=[N+]([O-])c1ccc([O-])cc1.[Na+] | 1.05 (inactive)
COCC(=O)N(c1c(C)cccc1C(=O)O)C(C)C(=O)O (stereo not drawn) | 0.986 (inactive)
O=C(O)COc1ccc(Cl)cc1CO | 0.964 (inactive)
CCOc1ccc2c(c1)C(C)=CC(C)(C)N2 | 1.03 (inactive)
CC(C)CCCCCOC(=O)C(C)Oc1ccc(Cl)cc1Cl (stereo not drawn) | 0.979 (inactive)
[S] | 0.976 (inactive)
CCCC(C)(C)C(=O)Nc1ccc(Cl)cc1 | 0.973 (inactive)
CSc1nnc(C(C)(C)C)c(=O)n1/N=C/C(C)C | 1.04 (inactive)
O=C(O)CCCc1c[nH]c2ccccc12 | 0.955 (inactive)
C=C1C[C@]23C[C@@]1(O)CC[C@H]2[C@@]12C=C[C@H](O)[C@@](C)(C(=O)O1)[C@H]2[C@@H]3C(=O)O | 0.982 (inactive)
Nc1ccc(S(=O)(=O)Nc2nccs2)cc1 | 0.994 (inactive)
CCCCCCCCCC[N+](C)(C)Cc1ccccc1.[Cl-] | 1 (inactive)
CN1CCC[C@H]1c1cccnc1 | 0.99 (inactive)
O=C1NCCN1 | 1.05 (inactive)
O=C(O)COc1cccc(Cl)c1Cl | 0.987 (inactive)
